TDP1 cell CPT: DT40-hTDP1 cell growth loss with CPT; chicken DT40 Tdp1-/-;hTDP1 cells + 20 nM CPT, ATP luminescence, 48 h; AID 686979; Potency, µM (titrated, usually from 46.2 µM), usual class: inhibitors; hit rate 12% among 420,000; note: nearly all actives have a fitted effect of over 55% in size
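Chicken DT40 Tdp1-/- cells complemented with human TDP1, 400 cells/well, exposed to compounds plus 20 nM camptothecin for at least 48 h at 37 C; viability read as ATP content by CellTiter-Glo luminescence.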
HT1080-NT tox: kills 2HG-producing HT-1080-NT fibrosarcoma cells; HT-1080-NT fibrosarcoma viability, CellTiter-Glo ATP luminescence, 48 h; Potency, µM (titrated, usually from 46.1 µM), most hits filed as cytotoxic; hit rate 1.6% among 360,000;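 note: NT is the 2HG producing partner of a matched IDH1 knockdown line; nearly all actives have a fitted effect of over 55% in size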
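750 cells/well, RPMI + 5% FBS; 2 h settle, compound pin-transfer, 48 h at 37 degrees C. CellTiter-Glo 10 min RT, luminescence. Normalized to DMSO and media-only wells.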
IL-1B inflam inh: inflammasome signaling inhibition, IL-1 beta readout; THP-1 LPS/ATP IL-1B secretion, AlphaLISA, 16 h; stronger effect = lower value; activity change, % at 57.5 µM; hit rate 4.7% among 360,000; AID 743279; in the data active = activity change below about -50%; inconclusive = mostly about -30% to -49%
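Secreted IL-1B measured by AlphaLISA bead assay after 16 h compound exposure of THP-1 cells; compounds (final up to 57.5 uM) added 1 h before LPS (250 ng/mL) and ATP (1.25 mM) stimulation; lower signal means less secretion.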
DT40 TDP1 no CPT: qHTS for Inhibitors of human tyrosyl-DNA phosphodiesterase 1 (TDP1): qHTS in cells in absence of CPT; hit rate 15% among 420,000; AID 686978, 2013; DT40 Tdp1-/- hTDP1 cells, no CPT, ATP luminescence, 48 h; Potency, µM (top dose mostly 46.2 µM), hits mostly inhibitors; note: nearly all actives have a fitted effect of over 55% in size
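Readout: luminescence from CellTiter-Glo after 30 min in the dark at RT. Cells: DT40 Tdp1-/- with stable hTDP1, 400/well. Exposure: compounds alone, ≥48 hr, 37 °C.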
ALOX12 inh: inhibitors of human 12S-lipoxygenase ALOX12; P18054; purified 12hLO, xylenol orange hydroperoxide absorbance; Potency, µM (series often up to 108 µM), usual class: inhibitors; hit rate 1.1% among 580,000
Target sequence (P18054 whole entry, looked up): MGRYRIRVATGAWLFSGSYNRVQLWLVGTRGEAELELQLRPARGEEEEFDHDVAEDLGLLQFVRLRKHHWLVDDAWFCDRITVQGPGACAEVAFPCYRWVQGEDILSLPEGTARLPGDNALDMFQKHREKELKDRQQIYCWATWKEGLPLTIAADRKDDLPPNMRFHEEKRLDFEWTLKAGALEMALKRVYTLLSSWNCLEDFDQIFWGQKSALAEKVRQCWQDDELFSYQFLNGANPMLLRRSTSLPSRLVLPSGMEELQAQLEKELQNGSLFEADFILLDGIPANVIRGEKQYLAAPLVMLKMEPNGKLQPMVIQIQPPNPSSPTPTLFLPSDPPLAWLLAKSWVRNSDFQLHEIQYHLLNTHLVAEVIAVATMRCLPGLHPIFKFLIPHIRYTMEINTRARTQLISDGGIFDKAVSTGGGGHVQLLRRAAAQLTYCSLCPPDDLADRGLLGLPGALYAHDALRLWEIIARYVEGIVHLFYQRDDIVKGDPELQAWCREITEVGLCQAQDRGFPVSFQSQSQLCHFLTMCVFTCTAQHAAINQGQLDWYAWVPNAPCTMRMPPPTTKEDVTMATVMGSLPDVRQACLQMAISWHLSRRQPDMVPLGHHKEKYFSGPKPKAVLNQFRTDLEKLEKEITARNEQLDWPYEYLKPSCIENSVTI
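Hydroperoxide product was detected by ferrous iron/xylenol orange as the 573 to 405 nm absorbance ratio. Arachidonic acid at 40 uM (final) was turned over for 30 min at room temperature by 150 nM human 12hLO, pH 7.0 Hepes buffer, after 15 min compound preincubation.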
HT1080 IDH1KD tx: toxicity to HT-1080 IDH1 knockdown cells (counter line); HT-1080 IDH1 knockdown viability, ATP luminescence, 48 h; Potency, µM (titrated, usually from 46.1 µM), actives largely listed as cytotoxic; hit rate 2% among 360,000
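% activity derives from luminescence (CellTiter-Glo), normalised to DMSO and no-cell wells. HT-1080-IDH1KD cells, 750/well, had 48 h compound exposure at 37 °C.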
Of the large screens only hits and unclear results are named; the others gave an inactive call. This is one part of a sample in which hits are shown more often than they occur. Unless noted, calls come from the whole dose curve; as a rule, active = well fitted curve in the direction sought with a large enough effect; inconclusive = small, poorly fitted or top-dose-only effect, or another doubt; inactive = no such curve, though single readings can be large; an effect the other way counts as inactive or inconclusive.

CC(=O)c1ccc(NC(=O)CC2Sc3ccccc3NC2=O)cc1 (stereo not drawn)	TDP1 cell CPT 11.6µM, DT40 TDP1 no CPT 13µM (no result: HT1080-NT tox, IL-1B inflam inh, HT1080 IDH1KD tx)
CC(NC(=O)c1ccc(OC2CCN(Cc3ccccn3)CC2)cc1)c1ccccc1 (stereo not drawn)	TDP1 cell CPT inconclusive, DT40 TDP1 no CPT 18.4µM
Cc1cc2nn(-c3ccc(Cl)cc3)nc2cc1N	ALOX12 inh 7.1µM
Cc1ccc2[nH]c3c(NCc4ccccc4)ncnc3c2c1	TDP1 cell CPT 21µM, DT40 TDP1 no CPT 16µM
COc1ccccc1N1CCN(C(c2ccccc2)c2nnnn2CCc2ccccc2)CC1 (stereo not drawn)	TDP1 cell CPT 18.4µM, DT40 TDP1 no CPT 18.4µM, ALOX12 inh inconclusive
CC(=O)NC(C)C(=O)NC(C)c1ccc(Cl)cc1 (stereo not drawn)	none (no result: TDP1 cell CPT, HT1080-NT tox, IL-1B inflam inh, DT40 TDP1 no CPT, HT1080 IDH1KD tx)
c1ccc(OCc2cc(CC3(NCc4ccc5c(c4)OCO5)COC3)no2)cc1	none (no result: TDP1 cell CPT, HT1080-NT tox, IL-1B inflam inh, DT40 TDP1 no CPT, HT1080 IDH1KD tx)
CCOc1ccccc1NC(=O)COc1coc(CN2CCc3ccccc3C2)cc1=O	TDP1 cell CPT inconclusive, DT40 TDP1 no CPT 13µM
O=C(Cn1c(=O)oc2cc(Cl)ccc21)Nc1cccc(C(F)(F)F)c1	TDP1 cell CPT 18µM, DT40 TDP1 no CPT 18µM (no result: HT1080-NT tox, IL-1B inflam inh, HT1080 IDH1KD tx)
C[C@@H]1CN([C@@H](C)CO)S(=O)(=O)c2ccc(Br)cc2O[C@@H]1CN(C)Cc1ccccn1	TDP1 cell CPT inconclusive, DT40 TDP1 no CPT inconclusive
CC(=O)NC1=CC(=O)c2nonc2C1=O	TDP1 cell CPT 0.079µM, DT40 TDP1 no CPT inconclusive (no result: HT1080-NT tox, IL-1B inflam inh, ALOX12 inh, HT1080 IDH1KD tx)
COc1ccc(-c2csc(NC(=O)CSC(C)C(=O)Nc3cc(C)on3)n2)cc1OC (stereo not drawn)	TDP1 cell CPT 18.4µM, DT40 TDP1 no CPT 10.3µM
CN1C/C(=C\c2ccc(N3CCOCC3)cc2)C(=O)/C(=C/c2ccc(N3CCOCC3)cc2)C1	TDP1 cell CPT inconclusive, HT1080-NT tox inconclusive, IL-1B inflam inh -103.3, DT40 TDP1 no CPT 20.6µM, HT1080 IDH1KD tx inconclusive
COc1ccc(C(=O)N2CCC(N3C(=O)C(O)C34CCCCC4)CC2)c(OC)c1 (stereo not drawn)	none (no result: TDP1 cell CPT, HT1080-NT tox, IL-1B inflam inh, DT40 TDP1 no CPT, HT1080 IDH1KD tx)
C=CC[C@@H](CC(=O)N(CCO)Cc1ccccc1)C(=O)N[C@H](COC(=O)[C@@H](CC=C)Cc1ccc(F)cc1)Cc1ccccc1	TDP1 cell CPT inconclusive, HT1080-NT tox inconclusive, IL-1B inflam inh -63.5, DT40 TDP1 no CPT 23.1µM, ALOX12 inh inconclusive, HT1080 IDH1KD tx inconclusive
CCN1/C(=C\C(C)=O)Sc2ccc(OC)cc21	TDP1 cell CPT inconclusive (no result: ALOX12 inh)
O=C(CCCCCNC(=O)c1ccccc1)N/N=C/c1ccc(O)cc1O	none
CCCCCCN1C[C@H](O)[C@@H](n2cc(-c3ccc(F)cc3)nn2)C[C@@H]1c1ccc(Cl)cc1	TDP1 cell CPT inconclusive, DT40 TDP1 no CPT 18.4µM
NC1=NC2(CCCCC2)N(c2cccc(Cl)c2)C(N)=N1	TDP1 cell CPT 10.3µM, DT40 TDP1 no CPT 0.461µM
O=S(=O)(c1ccccc1)N1CCCC2(CC(c3ccccc3)=NO2)C1 (stereo not drawn)	none (no result: TDP1 cell CPT, HT1080-NT tox, IL-1B inflam inh, DT40 TDP1 no CPT, HT1080 IDH1KD tx)
O=C(CC1SC(=Nc2ccc(OC(F)F)cc2)N(CCN2CCOCC2)C1=O)Nc1ccccc1 (stereo not drawn)	TDP1 cell CPT 16µM, DT40 TDP1 no CPT inconclusive
CCOc1ccc(C(=O)N(c2ccc(C)cc2)C2C=CS(=O)(=O)C2)cc1 (stereo not drawn)	none (no result: TDP1 cell CPT, HT1080-NT tox, IL-1B inflam inh, DT40 TDP1 no CPT, HT1080 IDH1KD tx)
COc1ccc(-c2nc3c4ccccc4ccn3c2Cc2cccc(Cl)c2)cc1OC	TDP1 cell CPT inconclusive, HT1080-NT tox inconclusive, DT40 TDP1 no CPT inconclusive, HT1080 IDH1KD tx inconclusive
COC(=O)C1=C2SC(C)C(=O)N2C(N)=C(C#N)C1c1ccc(OC)c(OC)c1 (stereo not drawn)	ALOX12 inh inconclusive
Oc1ccc(/C=N/Nc2cc(N3CCCC3)nc(N3CCCC3)n2)cc1O	TDP1 cell CPT 18µM, DT40 TDP1 no CPT 21µM, ALOX12 inh inconclusive
Cc1ccc(C(=O)Nc2ccc(C(=O)OCc3cc(=O)n4ccsc4n3)cc2)cc1	none (no result: HT1080-NT tox, IL-1B inflam inh, HT1080 IDH1KD tx)
